Measured values: the supplement of paper PMC10849652
Of roughly 7,900 targets only a part is listed; those with a hit were picked by preference. About 0.6% of all pairs of compound and target were hits. A number with no mark means an inactive call.

compound: CS(=O)(=O)c1ccc(-c2cnc(N)c(C(=O)Nc3ccccc3)n2)cc1; assay: log2 fold change, soluble protein after heating vs DMSO (PISA); higher = thermal stabilisation; K562 cells, 10 uM, 30 min; active = over 0.2 and 3.5 SD of the protein, either way, in both replicates (recomputed)
Procedure, shortened: (§1)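 Values are thermal stability changes relative to control samples and are taken from duplicates. They are stated as log2 fold changes. Before quantification by TMTpro 16plex LC-MS/MS with equalised channel sums, K562 cells at 2×10^6 cells/mL were treated with 10 μM compound for 30 min, heated in aliquots for 3 min across 48°C-58°C, pooled, extracted in PBS with 0.5% NP-40 at 4°C, and centrifuged at 21,000xg for 90 min to give the soluble supernatant.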

Chain of UniProt P46527 (P46527 whole entry, looked up): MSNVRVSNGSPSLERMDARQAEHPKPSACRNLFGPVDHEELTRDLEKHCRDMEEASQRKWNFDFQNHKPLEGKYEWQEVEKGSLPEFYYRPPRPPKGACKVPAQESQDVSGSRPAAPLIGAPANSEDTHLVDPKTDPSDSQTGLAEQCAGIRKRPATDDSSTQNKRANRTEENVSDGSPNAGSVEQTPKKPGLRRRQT
Chain of UniProt Q9UNS2 (Q9UNS2 whole entry, looked up): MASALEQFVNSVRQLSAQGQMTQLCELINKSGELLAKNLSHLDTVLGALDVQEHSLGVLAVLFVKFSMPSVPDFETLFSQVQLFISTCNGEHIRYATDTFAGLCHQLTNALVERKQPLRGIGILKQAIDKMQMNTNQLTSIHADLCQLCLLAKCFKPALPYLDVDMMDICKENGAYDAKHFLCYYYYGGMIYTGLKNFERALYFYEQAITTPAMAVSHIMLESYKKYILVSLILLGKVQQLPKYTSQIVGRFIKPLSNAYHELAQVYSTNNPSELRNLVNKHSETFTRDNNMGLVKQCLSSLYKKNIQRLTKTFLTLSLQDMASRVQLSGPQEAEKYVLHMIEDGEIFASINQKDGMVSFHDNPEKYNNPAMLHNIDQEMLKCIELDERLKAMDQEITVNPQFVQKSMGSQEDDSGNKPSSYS
Chain of UniProt Q00537 (Q00537 whole entry, looked up): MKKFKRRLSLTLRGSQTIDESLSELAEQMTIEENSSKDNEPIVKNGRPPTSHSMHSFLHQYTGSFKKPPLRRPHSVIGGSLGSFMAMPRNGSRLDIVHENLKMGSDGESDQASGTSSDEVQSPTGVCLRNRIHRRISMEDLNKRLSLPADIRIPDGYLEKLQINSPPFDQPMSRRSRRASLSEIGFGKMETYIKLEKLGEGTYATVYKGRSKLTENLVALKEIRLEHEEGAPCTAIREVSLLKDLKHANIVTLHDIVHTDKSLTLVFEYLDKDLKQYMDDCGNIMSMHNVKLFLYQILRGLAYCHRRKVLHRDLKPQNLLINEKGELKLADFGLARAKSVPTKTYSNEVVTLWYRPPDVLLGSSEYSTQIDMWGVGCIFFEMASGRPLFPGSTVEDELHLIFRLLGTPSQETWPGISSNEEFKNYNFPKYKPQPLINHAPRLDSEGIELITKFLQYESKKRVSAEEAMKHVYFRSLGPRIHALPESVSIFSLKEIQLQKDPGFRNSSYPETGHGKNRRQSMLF
Chain of UniProt Q14790 (Q14790 whole entry, looked up): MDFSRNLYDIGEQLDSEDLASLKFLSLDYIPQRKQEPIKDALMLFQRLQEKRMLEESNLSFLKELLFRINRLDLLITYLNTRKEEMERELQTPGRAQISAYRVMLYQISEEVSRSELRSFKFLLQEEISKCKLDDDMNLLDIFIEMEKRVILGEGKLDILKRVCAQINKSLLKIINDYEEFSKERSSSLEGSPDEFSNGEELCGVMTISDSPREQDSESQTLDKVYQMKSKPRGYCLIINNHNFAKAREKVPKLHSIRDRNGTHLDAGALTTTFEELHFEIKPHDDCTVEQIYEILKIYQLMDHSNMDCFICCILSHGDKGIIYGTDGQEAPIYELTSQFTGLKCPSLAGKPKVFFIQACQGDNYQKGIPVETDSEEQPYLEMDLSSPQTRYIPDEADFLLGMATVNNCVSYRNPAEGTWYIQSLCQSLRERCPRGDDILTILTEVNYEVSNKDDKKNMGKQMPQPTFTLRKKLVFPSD
Chain of UniProt P51636 (P51636 whole entry, looked up): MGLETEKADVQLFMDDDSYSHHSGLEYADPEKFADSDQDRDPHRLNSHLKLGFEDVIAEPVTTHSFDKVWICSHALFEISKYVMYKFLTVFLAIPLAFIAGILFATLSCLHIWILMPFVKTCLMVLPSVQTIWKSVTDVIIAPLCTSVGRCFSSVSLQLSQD
Chain of UniProt Q6ZU80 (Q6ZU80 whole entry, looked up): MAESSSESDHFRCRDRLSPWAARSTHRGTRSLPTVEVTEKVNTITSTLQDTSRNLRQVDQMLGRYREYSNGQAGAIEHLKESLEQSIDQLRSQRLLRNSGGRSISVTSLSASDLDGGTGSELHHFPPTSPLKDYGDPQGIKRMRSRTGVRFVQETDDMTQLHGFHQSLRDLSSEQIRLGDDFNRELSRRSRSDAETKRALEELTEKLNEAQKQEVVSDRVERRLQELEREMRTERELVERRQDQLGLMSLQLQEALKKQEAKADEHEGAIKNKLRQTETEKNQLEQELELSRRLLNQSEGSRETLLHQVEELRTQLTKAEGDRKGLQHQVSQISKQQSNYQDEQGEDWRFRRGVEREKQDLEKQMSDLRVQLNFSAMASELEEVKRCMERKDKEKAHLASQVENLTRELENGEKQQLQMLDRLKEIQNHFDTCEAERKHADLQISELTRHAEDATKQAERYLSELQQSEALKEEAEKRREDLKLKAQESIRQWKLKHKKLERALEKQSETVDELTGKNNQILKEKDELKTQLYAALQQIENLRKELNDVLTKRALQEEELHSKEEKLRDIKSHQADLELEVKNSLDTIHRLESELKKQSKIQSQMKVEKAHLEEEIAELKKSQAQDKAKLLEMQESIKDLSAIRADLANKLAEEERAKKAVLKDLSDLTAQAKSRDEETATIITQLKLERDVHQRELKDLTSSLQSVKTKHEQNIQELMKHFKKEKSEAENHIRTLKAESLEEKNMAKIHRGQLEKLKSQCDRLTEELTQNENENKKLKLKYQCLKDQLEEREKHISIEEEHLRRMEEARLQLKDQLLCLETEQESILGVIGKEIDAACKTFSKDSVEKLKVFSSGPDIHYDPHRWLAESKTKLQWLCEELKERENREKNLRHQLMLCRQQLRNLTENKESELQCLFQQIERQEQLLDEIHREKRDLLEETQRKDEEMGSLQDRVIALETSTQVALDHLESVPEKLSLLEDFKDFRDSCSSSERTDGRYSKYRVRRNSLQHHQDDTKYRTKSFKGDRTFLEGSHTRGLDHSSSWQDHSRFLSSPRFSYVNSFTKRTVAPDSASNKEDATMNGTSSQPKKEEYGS
Chain of UniProt Q9Y2V0 (Q9Y2V0 whole entry, looked up): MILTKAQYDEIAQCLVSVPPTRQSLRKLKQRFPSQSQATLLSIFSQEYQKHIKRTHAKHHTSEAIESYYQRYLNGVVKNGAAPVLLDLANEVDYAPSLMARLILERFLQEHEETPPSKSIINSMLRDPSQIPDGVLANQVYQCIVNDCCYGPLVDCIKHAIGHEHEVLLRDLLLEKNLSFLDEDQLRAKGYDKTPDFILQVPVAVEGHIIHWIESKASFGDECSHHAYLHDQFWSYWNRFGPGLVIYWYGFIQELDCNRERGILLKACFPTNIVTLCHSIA
Chain of UniProt P15954 (P15954 whole entry, looked up): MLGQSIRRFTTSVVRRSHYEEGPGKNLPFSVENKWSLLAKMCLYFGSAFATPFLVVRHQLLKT
Chain of UniProt Q6P5X5 (Q6P5X5 whole entry, looked up): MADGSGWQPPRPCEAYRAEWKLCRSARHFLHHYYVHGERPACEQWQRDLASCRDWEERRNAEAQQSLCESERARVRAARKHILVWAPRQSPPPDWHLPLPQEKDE
Chain of UniProt Q53ET0 (Q53ET0 whole entry, looked up): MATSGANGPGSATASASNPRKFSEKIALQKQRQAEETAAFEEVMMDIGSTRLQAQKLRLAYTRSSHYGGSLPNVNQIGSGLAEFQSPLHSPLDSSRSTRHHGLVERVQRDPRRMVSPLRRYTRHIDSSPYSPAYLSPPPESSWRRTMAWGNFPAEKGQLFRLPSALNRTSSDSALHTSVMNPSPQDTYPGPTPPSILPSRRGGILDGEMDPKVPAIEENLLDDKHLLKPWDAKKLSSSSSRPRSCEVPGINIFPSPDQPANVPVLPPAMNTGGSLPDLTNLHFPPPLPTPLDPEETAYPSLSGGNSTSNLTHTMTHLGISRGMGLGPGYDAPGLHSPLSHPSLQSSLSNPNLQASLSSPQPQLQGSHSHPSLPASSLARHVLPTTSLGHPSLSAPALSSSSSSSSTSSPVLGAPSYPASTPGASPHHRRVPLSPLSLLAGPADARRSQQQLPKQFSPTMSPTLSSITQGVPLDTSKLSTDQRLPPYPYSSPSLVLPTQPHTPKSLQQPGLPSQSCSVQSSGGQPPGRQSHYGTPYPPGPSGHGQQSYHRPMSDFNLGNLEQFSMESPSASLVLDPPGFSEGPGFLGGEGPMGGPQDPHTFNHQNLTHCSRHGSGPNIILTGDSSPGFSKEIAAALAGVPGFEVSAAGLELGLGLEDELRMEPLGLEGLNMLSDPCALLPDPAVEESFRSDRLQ
Chain of UniProt P24863 (P24863 whole entry, looked up): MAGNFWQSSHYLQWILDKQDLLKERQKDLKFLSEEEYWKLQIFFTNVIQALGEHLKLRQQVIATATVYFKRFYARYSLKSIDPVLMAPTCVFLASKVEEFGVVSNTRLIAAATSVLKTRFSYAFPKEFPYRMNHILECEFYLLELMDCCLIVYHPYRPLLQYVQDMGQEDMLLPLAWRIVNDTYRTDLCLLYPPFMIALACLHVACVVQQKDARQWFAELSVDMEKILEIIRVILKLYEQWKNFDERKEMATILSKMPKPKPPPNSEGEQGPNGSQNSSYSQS
Chain of UniProt Q13901 (Q13901 whole entry, looked up): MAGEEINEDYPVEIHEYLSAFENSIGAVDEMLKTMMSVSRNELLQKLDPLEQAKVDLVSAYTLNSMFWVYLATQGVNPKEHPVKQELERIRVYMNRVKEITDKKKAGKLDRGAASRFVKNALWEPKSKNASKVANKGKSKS

CASP8 isoform 9 (UniProt Q14790) and COX7C (UniProt P15954) are within 0.2 log units of each other in log2 fold change: 0.007 for the first, 0.025 for the second.

CCDC57 (UniProt Q2TAC2) and CRTC2 (UniProt Q53ET0) are within 0.2 log units of each other in log2 fold change: -0.026 for the first, -0.02 for the second.

COMMD1 (UniProt Q8N668) and C15orf41 (UniProt Q9Y2V0) are within 0.2 log units of each other in log2 fold change: -0.108 for the first, 0.057 for the second.

C6orf120 (UniProt Q7Z4R8) and COG2 (UniProt Q14746) are within 0.2 log units of each other in log2 fold change: 0.069 for the first, -0.029 for the second.

CAB39L (UniProt Q9H9S4) and CDK19 (UniProt Q9BWU1) are within 0.2 log units of each other in log2 fold change: 0.13 for the first, 0.042 for the second.

CHAF1A (UniProt Q13111) and COPS3 isoform 2 (UniProt Q9UNS2) are within 0.2 log units of each other in log2 fold change: -0.015 for the first, 0.054 for the second.

C19orf54 (UniProt Q5BKX5) and CAV2 (UniProt P51636) are within 0.2 log units of each other in log2 fold change: -0.026 for the first, -0.067 for the second.

CMTM3 (UniProt Q96MX0) and COX7B (UniProt P24311) are within 0.2 log units of each other in log2 fold change: 0.063 for the first, -0.026 for the second.

CCNC (UniProt P24863) and CDK17 isoform 2 (UniProt Q00537) are within 0.2 log units of each other in log2 fold change: 0.051 for the first, 0.087 for the second.

CHST11 (UniProt Q9NPF2) and CDK16 isoform 2 (UniProt Q00536) are within 0.2 log units of each other in log2 fold change: 0.056 for the first, 0.03 for the second.

Going from CDK4 (UniProt P11802) to CRLS1 (UniProt Q9UJA2), the log2 fold change falls from 0.108 to -0.228.

First: CDC42SE1 (UniProt Q9NRR8)
Chain of UniProt Q9NRR8 (Q9NRR8 whole entry, looked up): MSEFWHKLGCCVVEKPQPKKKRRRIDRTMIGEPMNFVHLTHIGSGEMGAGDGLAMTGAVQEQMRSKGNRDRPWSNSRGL
Second: CHST10 (UniProt O43529)
The log2 fold change of the first is lower: 0 for the first, 0.235 for the second.

CDCA2 (UniProt Q69YH5) and CENPE (UniProt Q02224) are within 0.2 log units of each other in log2 fold change: 0.161 for the first, 0.231 for the second.

CEP128 (UniProt Q6ZU80) and CNN3 (UniProt Q15417) are within 0.2 log units of each other in log2 fold change: 0.093 for the first, 0.044 for the second.

CD84 (UniProt Q9UIB8) and CLINT1 isoform 3 (UniProt Q14677) are within 0.2 log units of each other in log2 fold change: 0.049 for the first, -0.019 for the second.

CDKN1B (UniProt P46527) and C1D (UniProt Q13901) are within 0.2 log units of each other in log2 fold change: -0.017 for the first, -0.073 for the second.

C22orf39 (UniProt Q6P5X5) and CRTC1 isoform 2 (UniProt Q6UUV9) are within 0.2 log units of each other in log2 fold change: 0.075 for the first, -0.068 for the second.

CLN5 (UniProt O75503) and CHPT1 (UniProt Q8WUD6) are within 0.2 log units of each other in log2 fold change: 0.136 for the first, 0.064 for the second.

compound: C[C@@H](Oc1cc(-c2cnn(C3CCNCC3)c2)cnc1N)c1c(Cl)ccc(F)c1Cl [crizotinib]; assay: as above
Procedure, shortened: as §1

CASP8 isoform 9 (UniProt Q14790) and COX7C (UniProt P15954) are within 0.2 log units of each other in log2 fold change: -0.02 for the first, 0.147 for the second.

CCDC57 (UniProt Q2TAC2) and CRTC2 (UniProt Q53ET0) are within 0.2 log units of each other in log2 fold change: 0.06 for the first, -0.077 for the second.

COMMD1 (UniProt Q8N668) and C15orf41 (UniProt Q9Y2V0) are within 0.2 log units of each other in log2 fold change: -0.022 for the first, -0.01 for the second.

C6orf120 (UniProt Q7Z4R8) and COG2 (UniProt Q14746) are within 0.2 log units of each other in log2 fold change: -0.04 for the first, -0.17 for the second.

CAB39L (UniProt Q9H9S4) and CHAF1A (UniProt Q13111) are within 0.2 log units of each other in log2 fold change: 0.036 for the first, 0.058 for the second.

COPS3 isoform 2 (UniProt Q9UNS2) and C19orf54 (UniProt Q5BKX5) are within 0.2 log units of each other in log2 fold change: 0.046 for the first, 0.025 for the second.

CAV2 (UniProt P51636) and CMTM3 (UniProt Q96MX0) are within 0.2 log units of each other in log2 fold change: -0.087 for the first, -0.007 for the second.

COX7B (UniProt P24311) and CCNC (UniProt P24863) are within 0.2 log units of each other in log2 fold change: 0.013 for the first, -0.004 for the second.

CDK17 isoform 2 (UniProt Q00537) and CHST11 (UniProt Q9NPF2) are within 0.2 log units of each other in log2 fold change: -0.082 for the first, -0.106 for the second.

CDK16 isoform 2 (UniProt Q00536) and CDK4 (UniProt P11802) are within 0.2 log units of each other in log2 fold change: -0.036 for the first, -0.108 for the second.

CRLS1 (UniProt Q9UJA2) and CDC42SE1 (UniProt Q9NRR8) are within 0.2 log units of each other in log2 fold change: 0.02 for the first, -0.099 for the second.

Compared with CHST10 (UniProt O43529), CDCA2 (UniProt Q69YH5) is higher in log2 fold change: -0.206 for the first, 0.025 for the second.

CENPE (UniProt Q02224) and CEP128 (UniProt Q6ZU80) are within 0.2 log units of each other in log2 fold change: -0.018 for the first, 0.056 for the second.

CLINT1 isoform 3 (UniProt Q14677) and CDKN1B (UniProt P46527) are within 0.2 log units of each other in log2 fold change: 0.02 for the first, -0.018 for the second.

Going from C1D (UniProt Q13901) to C22orf39 (UniProt Q6P5X5), the log2 fold change falls from 0.06 to -0.303.

First: CRTC1 isoform 2 (UniProt Q6UUV9)
Second: CLN5 (UniProt O75503)
Chain of UniProt O75503 (O75503 whole entry, looked up): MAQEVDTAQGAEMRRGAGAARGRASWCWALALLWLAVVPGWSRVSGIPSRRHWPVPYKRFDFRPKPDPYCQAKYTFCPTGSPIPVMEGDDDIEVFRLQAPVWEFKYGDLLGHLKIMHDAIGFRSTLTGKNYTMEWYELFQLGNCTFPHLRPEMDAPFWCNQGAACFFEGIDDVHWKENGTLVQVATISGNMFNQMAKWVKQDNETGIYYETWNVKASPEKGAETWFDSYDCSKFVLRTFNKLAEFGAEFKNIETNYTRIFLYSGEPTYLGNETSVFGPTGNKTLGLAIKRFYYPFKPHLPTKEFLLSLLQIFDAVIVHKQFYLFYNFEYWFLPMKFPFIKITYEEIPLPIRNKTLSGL
The log2 fold change of the first is higher: -0.016 for the first, -0.733 for the second.
